# Screens as filed in PubChem.
# PGC1a acetyl inh – lowers PGC1a acetylation signal in U2OS cells; 0.17% of 350,000 active; AlphaScreen anti-acetyl-lysine; with virally co-expressed GCN5 acetyltransferase; AID 651687; inhibition, % at 15.6 µM;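 active = every replicate shows inhibition of at least 40%; inconclusive = mean inhibition at least 40% but some replicate below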;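 also: 0% = neutral control wells and 100% = positive control wells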
# rRNA inh HTS – selective bacterial rRNA inhibition in E. coli; 1.6% of 350,000 active; E. coli WT GFP vs humanized-ribosome RFP mutants, fluorescence, 24 h; active compounds read low; DMSO median 0, no signal -100; GFP signal change (wild-type ribosome), % (test concentration not listed);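 active = significant combined selectivity score with lowered wild-type GFP, culture density cut under 30%, mutant RFP and density less affected; inactive = any of these conditions unmet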
# DENV2 CPE rescue – inhibitors of DENV2 cytopathic effect | DENV2-infected cells, cytopathic effect rescue, plate reader | CPE inhibition, % at 9.99 µM | AID 651640 | 1.7% of 350,000 active; in the data active = CPE inhibition above about 20%, passing the limit was not always enough; inconclusive = no clear call, values can overlap the other calls; tested in BHK-21 cells;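 also: 0% = median of neutral control wells and 100% = median of positive control wells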
# CaV13 FRET inh – Primary screen for inhibitors of IQ motif and Ca2+-dependent inactivation inhibitor domain binding in CACNA1D, Förster resonance energy transfer in living cells, …; AID 743397; 0.098% of 340,000 active; HEK cells, CFP/YFP FRET ICDI-IQ, plate reader, 10 min; percent FRET-ratio fall versus neutral wells; inhibition, % at 12.3 µM;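 active = mean replicate inhibition of at least 30% and at least 1% of replicates passing that level; inconclusive = only one of the two criteria is met; inactive = neither criterion is met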;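 also: 0% = median of the neutral control wells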
# ERAP1 inh – ERAP1 (human) enzyme inhibition | inhibition, % at 10.7 µM | 0.15% of 340,000 active | AID 652197 | Q9NZ08 | recombinant ERAP1, Leu-AMC fluorescence, 60 min;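 active = mean replicate inhibition of at least 30%, or all replicates individually reaching that 30% level; inactive = mean below 30% and not every replicate reaching it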;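 also: 0% = neutral control wells and 100% = L-leucinethiol positive control wells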
# INS-1E GSIS act – GLuc luminescence reporter in INS-1E cells, primary screen for activators of glucose-dependent secretion of insulin | INS-1E GLuc reporter insulin secretion, 2-3 h | 0.61% of 370,000 active | AID 743287 | activation, % at 16.6 µM;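 active = lowest replicate activation of at least 40%, so every replicate reaches that level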;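 also: 0% = median of neutral control wells and 100% = median of IBMX positive control wells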
# AID977621 – growth inhibition of wild-type GFP E. coli, dose response, H69 mutant RFP, cherry-pick; 1,900 tested, under 10 active; activity change, negative = inhibition at 50 µM; shares compounds with rRNA inh HTS; E. coli wild-type GFP strain growth, fluorescence, 24 h;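 active = Wild-type ribosome reporter drop at least double the humanized mutant ribosome reporter drop, growth loss under a set limit; inconclusive = no clear call, values can overlap the other calls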;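 also: wild-type GFP and H69 mutant RFP strains grown together 50/50 in each well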
# AID977628 – growth of wild-type and h24-humanized E. coli strains – h24 mutant RFP vs wild-type GFP, cherry-pick, dose response. shares compounds with rRNA inh HTS. E. coli WT GFP strain growth, fluorescence, 24 h. 1,900 tested, under 10 active. activity change, negative = inhibition at 50 µM;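 active = compound lowering the normal-ribosome reporter at least twice as much as the humanized-ribosome reporter, growth loss under a set limit; inconclusive = no clear call, values can overlap the other calls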;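 also: wild-type GFP and h24 humanized RFP strains co-cultured 1 to 1 per well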
# An asterisk follows results filed as active; ? = inconclusive; . = no result shown; ! = a repeat was not active. Shown are actives, neighbours in structure and some others; about 3.2% of the full set was active somewhere.
SMILES,PGC1a acetyl inh,rRNA inh HTS,DENV2 CPE rescue,CaV13 FRET inh,ERAP1 inh,INS-1E GSIS act,AID977621,AID977628
O=C(COC(=O)CCC(=O)c1ccc(F)cc1)Nc1cccc(S(=O)(=O)N2CCCC2)c1,.,-21*,5,-15,.,-24,-21,-11
O=C(O)CSc1nc2ccccc2n1C1CCCCC1,-40,-22*,5,-2,-2,9,-9.2,.
COCC(=O)N1[C@@H]2CN(C(=O)Nc3ccccc3F)c3ccccc3[C@@H]2[C@@H]1CO,4,-18*,6,.,3,10,5.7,?
C[C@H]1CN([C@@H](C)CO)C(=O)c2cc(-c3cccc(C#N)c3)cnc2O[C@@H]1CN(C)Cc1ccncc1,-9,2,-6,.,0,1,.,.
CC(C)NC(=O)N(C)C[C@H]1OCCCC[C@@H](C)Oc2ccc(NC(=O)c3ccccc3)cc2C(=O)N([C@@H](C)CO)C[C@H]1C,6,-20*,-2,.,1,-2,-0.74,?
CCc1cc(C(=O)c2ccc(OC)cc2)c(NC(=O)COCC(=O)O)s1,3,-12,6,-4,5,1,.,.
C[C@@H]1CN([C@@H](C)CO)C(=O)Cc2cc(NS(=O)(=O)c3ccc(Cl)cc3)ccc2O[C@@H]1CN(C)C(=O)Nc1cccc2ccccc12,-10,1,-3,.,0,-11,.,.
COc1ccc(NC(=O)N2CC3(C2)CN(C(=O)CN2CCOCC2)[C@@H](CO)c2[nH]c4cc(OC)ccc4c23)cc1,.,-1,-5,.,3,-5,.,.
CCCC(=O)N(CCc1ccc(OC)cc1)Cc1nc2ccccc2c(=O)[nH]1,1,-21*,3,-7,0,33,.,-7.7
COc1ccc(OC2C(=O)N(Cc3ccc4c(c3)OCO4)C2c2cccs2)cc1 (stereo unspecified),-15,-22*,-6,-7,-2,-24,-16,.
Cc1nn2c(C)c(C(=O)Nc3ccccc3)cnc2c1-c1ccccc1,-6,-32*,42*,1,7,-28,8.6,-3.7
COc1ccc(-c2cc(C(=O)N3CCCCC3)no2)cc1OC,3,-23*,-2,-7,4,22,-7,?
C[C@@H]1CN([C@@H](C)CO)C(=O)c2cc(NS(=O)(=O)c3ccc(Cl)cc3)ccc2O[C@@H](C)CCCCO[C@@H]1CN(C)C(=O)Nc1ccc2c(c1)OCO2,8,-1,-3,.,-5,7,.,.
COc1ccc(NC(=O)c2ccc(-c3ccc([N+](=O)[O-])cc3)o2)cc1,-5,-26*,1,-16,.,2,.,?
COc1ccc(S(=O)(=O)N2CCCCC2c2cc(C(=O)Nc3ccccc3Cl)no2)cc1 (stereo unspecified),-3,-1,-2,-5,-1,8,.,.
CC(C)Oc1nc(-c2ccccc2Cl)nc2ccccc12,.,-18*,-5,-4,7,11,.,-11
C[C@H](CO)N1C[C@H](C)[C@H](CN(C)C)OCCCC[C@H](C)Oc2ccc(NC(=O)Nc3cccc4ccccc34)cc2C1=O,3,-2,-3,.,0,-5,0.89,?
C[C@]12C(=O)N(c3ccc(F)cc3)C(=O)N1[C@@H]1c3ccccc3OC[C@@H]1[C@H]2c1ccccc1,.,-25*,-15,-4,-3,-8,0.48,-15
CCOC(=O)c1cnc2ccc(OCC)cc2c1NCCCN1CCOCC1,13,-22*,-2,-2,9,.,2,?
O=C(C[C@@H]1CC[C@H]2[C@@H](COC[C@H](O)CN2C(=O)Nc2ccc(Cl)c(Cl)c2)O1)NCc1ccc(Cl)c(Cl)c1,3,-57,-11,.,-3,-7,.,.
CN1c2ccc(Cl)cc2C(=O)NC1C1CC=CCC1 (stereo unspecified),2,-23*,3,44*,-22,9,-2.7,.
Cc1nc(N2CCC(C)CC2)c(C#N)c(C)c1[N+](=O)[O-],1,-25*,3,1,-1,8,0.53,-9.6
CSc1ccccc1C(=O)NCCc1ccc(S(=O)(=O)N2CCCCC2)cc1,-8,-21*,4,-7,0,-20,.,-13
O=C(Nc1ccc(F)cc1)N[C@H]1CC[C@H](CCNS(=O)(=O)c2cccc(Cl)c2)O[C@H]1CO,8,-7,12,.,1,-11,.,.
CC(=O)N1[C@@H]2c3ccc(-c4ccncc4)c(=O)n3C[C@H]1[C@H](CO)[C@H]2C(=O)NC1Cc2ccccc2C1,.,1,11,.,-1,12,.,.
SMILES,PGC1a acetyl inh,rRNA inh HTS,DENV2 CPE rescue,CaV13 FRET inh,ERAP1 inh,INS-1E GSIS act,AID977621,AID977628
Cc1noc(C)c1S(=O)(=O)Nc1ccc2c(c1)C(=O)N([C@H](C)CO)C[C@H](C)[C@H](CN(C)C(=O)Cc1ccccc1)OCCCC[C@H](C)O2,14,-2,0,.,1,-11,.,.
COc1cc(/C=C/C(=O)OCC(=O)NCCc2ccccc2)cc(OC)c1OC,.,-22,1,-5,-2,-11,.,.
Clc1ccccc1C1CC(c2ccccc2)=Nc2ccccc2N1 (stereo unspecified),0,-20*,?,6,2,29,.,?
C[C@@H]1CN([C@H](C)CO)C(=O)Cc2cc(NC(=O)Nc3ccccc3)ccc2O[C@@H]1CN(C)C,-24,10,1,.,-5,7,.,.
O=C(O)c1ccccc1NC(=O)C(c1ccccc1)c1ccccc1,0,-30*,-8,-4,0,1,-14,-12
O=C(c1ccc(N2CCCCC2)c([N+](=O)[O-])c1)N1CCN(c2ccccn2)CC1,-4,-21*,0,-4,2,.,.,?
O=C(C[C@H]1CC[C@H]2[C@@H](COC[C@@H](O)CN2C(=O)c2cccnc2)O1)NCc1ccc(-c2ccccc2)cc1,2,-6,-2,.,-2,9,.,.
Fc1ccc(CSc2nnc(-c3ccco3)o2)cc1,.,-17*,13,-4,1,-8,?,1.4
NS(=O)(=O)c1ccc(NC(=O)c2cc(Cl)sc2Cl)cc1,-1,-25*,4,-13,-2,5,-0.14,-6.1
O=[N+]([O-])c1cccc2c(S(=O)(=O)N3CCOCC3)cccc12,.,-8,15,-18,.,1,.,.
O=S1(=O)c2ccccc2C(O)(c2ccccc2)c2ccccc21,1,-21*,-5,-8,1,47,.,?
Cc1onc(-c2ccccc2Cl)c1C(=O)N1CCN(Cc2ccc3c(c2)OCO3)CC1,5,-20*,.,-7,5,-2,7.1,-9.4
O=C(CCCOc1ccc(Cl)cc1Cl)Nc1ccccc1C(=O)O,10,-30*,2,-5,-2,-2,-15,.
O=S(=O)(c1cnc(Cl)c(Cl)c1)N1CCCc2ccccc21,.,-25*,-4,.,-6,-4,-10,-7.4
Cc1ccnc(NS(=O)(=O)c2cccc([N+](=O)[O-])c2)c1,1,8,2,1,2,6,.,.
